In one test the target is MMP20. Description: pooled miR-30 sensor sort-seq; sequence = guide strand. The note with it: shRNA.
In turn, TTCTACAGCAGCATCGATTTGG registered a sensor-assay potency score (higher = more potent) of -0.442. Same read-out and setting: next, TTCTTGTACTTATAAGTTGGGT: -0.728; TAGTCTTTTTCCATTTTCCTTT: -0.827. The same measure, in the same setting: next, TTCCTTATCATGGAATTGCTTC: -0.732; TTTCCTTTTCCTTTCGTCGTAG: 0.328. On the same count and under the same terms, next, TTTCCTTTCGTCGTAGCTGTAG: -0.397; TTAATTCTACAGCAGCATCGAT: -0.771. With TATTTGTGTAATATTTGTCAAG, the sensor-assay potency score (higher = more potent) is -1.1.

TTCTTGATCACGTTCATTGTGG displayed a sensor-assay potency score (higher = more potent) of -0.0903.

Sequence TTTCACATCATCTTTGGGGAGG showed a sensor-assay potency score (higher = more potent) of -0.942. Take TAATTCTACAGCAGCATCGATT: the sensor-assay potency score (higher = more potent) is -0.811. On the same count and under the same terms, next, TGTAGCTCCTTAATCTTCCTTA: -0.0346.

In the next test the target is MMP27. The test is described as above. The note with it: shRNA.
TAATTCAAACTCAACATCCGTG: the sensor-assay potency score (higher = more potent) stood at 0.0831. Still for that read-out and setting: next, TAATTTGGGAACATCAAGGCTG: 0.912; AAGAACATTACTTCTCTGCGGA: 0.732. Same read-out and setting: next, ATTCTTTGTCTTAATGTCGTAT: -0.054; TATTCTTTGTCTTAATGTCGTA: -0.516. On the same count and under the same terms, next, TATTTCAAGAGAGTAGAACTGG: 0.764. Sequence TTTCTTGTGGTCTTATCACAGA gave a sensor-assay potency score (higher = more potent) of -0.677. On the same count and under the same terms, for TAGGTTTTTCTTGTGGTCTTAT the value was -0.201; for TTTGGGAACATCAAGGCTGTTT, -0.134; for TTGTGGTCTTATCACAGACGGC, -1.63. Same read-out and setting: next, TAGTTTATTATTCTGTAGGTGA: -0.199; TTAATTCAAACTCAACATCCGT: -0.367.

The target in a further test is MMS22L. The description is as above. The note with it: shRNA.
TTGCTGACAACATAGGTGCAGG came in with a sensor-assay potency score (higher = more potent) of -1.03. The same measure, in the same setting: for TTTGAGATTGACAACACACGAT the value was 0.337; for TTTATCGCAACAGCAAGTCTTC, -0.217. In turn, TATATTTTAATACTTCACCAAG displayed a sensor-assay potency score (higher = more potent) of -1.14.

The sequence TTCTTGAACACCATCAATGTAT gave a sensor-assay potency score (higher = more potent) of -0.0869. The same measure, in the same setting: next, TTCTTCTAGAATGACACCCTGA: 0.182; TAATCTTGTCAGTTTGACCAAC: -0.606; TAATCCACCAACTAAAACCTAA: -0.962. Still for that read-out and setting: next, TATCTTGCTACAACTTGAGGGC: -0.184. Same read-out and setting: for TTAAGTAGTTTATTCAACCAGT the value was -0.299; for TTGAGATTGACAACACACGATA, -0.65; for TTTTTTAACAACTTTTGCCAGA, -0.793.

Values taken from the OligoGym collection.
Note: reference of the scale not given here.
